According to PubChem BioAssay (Tox21):
Unmarked numbers belong to inactive results. Results filed as inconclusive are left out. Entries that show only a call come without a potency. Activity calls are given as the source filed them. Unless noted, the call rests on the fitted dose curve; in most records, active means well fitted curve in the direction sought with a large enough effect in the repeat runs; inconclusive means weak or mixed curves; inactive means no such curve, though single readings can be large; an effect the other way counts as inactive or inconclusive.

Experiments:
[1] = qHTS assay to identify small molecule antagonists of the estrogen receptor beta (ER-beta) signaling pathway - cell viability counter screen (AID 1259382);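 further: HEK293T cells carrying ER-beta-UAS-bla reporter stimulated with estradiol; series mostly up to about 92 µM; nearly all actives have a fitted effect of over 55% in size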
Outline: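 HEK293T ER-beta-UAS-bla, 2% charcoal-stripped FBS; compounds + 1nM E2 16 hr 37C; CellTiter-Glo luminescence, 30 min RT.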

[2] = qHTS assay to identify small molecule agonists or antagonists of the thyroid stimulating hormone receptor (TSHR) signaling pathway - wild type cell line counter screen (AID 1259384; calls by dose curve)
Outline: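 Counter screen in untransfected Hek293: compounds (15-point titration, triplicate) plus phosphodiesterase inhibitor Ro20-1724 added after 18 h plating; 30 min RT. Intracellular cAMP via competitive d2/cryptate immunoassay, 1 h incubation.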

[3] = molecular target: Thyrotropin receptor (Homo sapiens) (UniProt P16473); assay: qHTS assay to identify small molecule antagonists of the thyroid stimulating hormone receptor (TSHR) signaling pathway (AID 1259385; calls by dose curve; further: nearly all actives have a fitted effect of over 20% in size)
Thyrotropin receptor (Homo sapiens), sequence (P16473 whole entry, looked up): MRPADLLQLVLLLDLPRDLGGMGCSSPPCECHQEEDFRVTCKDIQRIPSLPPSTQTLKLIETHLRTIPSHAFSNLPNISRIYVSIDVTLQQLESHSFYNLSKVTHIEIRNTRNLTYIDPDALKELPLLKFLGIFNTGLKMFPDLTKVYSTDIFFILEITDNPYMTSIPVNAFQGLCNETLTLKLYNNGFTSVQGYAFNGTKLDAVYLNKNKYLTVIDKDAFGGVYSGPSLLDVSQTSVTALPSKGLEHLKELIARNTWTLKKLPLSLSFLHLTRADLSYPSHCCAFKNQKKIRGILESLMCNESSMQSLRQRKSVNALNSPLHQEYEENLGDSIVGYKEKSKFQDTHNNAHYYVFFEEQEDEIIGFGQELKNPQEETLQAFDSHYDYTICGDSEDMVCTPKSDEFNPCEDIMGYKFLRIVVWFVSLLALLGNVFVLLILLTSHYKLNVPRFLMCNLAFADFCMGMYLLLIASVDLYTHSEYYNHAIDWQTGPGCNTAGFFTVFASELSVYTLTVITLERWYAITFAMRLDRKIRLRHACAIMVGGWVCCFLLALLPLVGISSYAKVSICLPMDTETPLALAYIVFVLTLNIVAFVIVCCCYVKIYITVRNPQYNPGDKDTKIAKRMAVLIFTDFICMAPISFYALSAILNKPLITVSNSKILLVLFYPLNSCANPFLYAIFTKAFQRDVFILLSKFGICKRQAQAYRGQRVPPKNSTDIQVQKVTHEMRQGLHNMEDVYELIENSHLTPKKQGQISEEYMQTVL
Outline: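 Antagonist mode: compound-treated TSHR-expressing HEK293 cells were stimulated with 1.5 ng/mL TSH (final) in presence of Ro20-1724 for 30 min at RT. HTRF cAMP detection after 1 h; each compound tested at 15 concentrations, triplicate.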

[4] = qHTS assay to identify small molecule agonists of the estrogen receptor alpha (ER-alpha) signaling pathway in the presence of an antagonist - cell viability counter screen (AID 1259386);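 further: series mostly up to about 92 µM; cells exposed to compounds for 22 h at 37 °C before the viability read; nearly all actives have a fitted effect of over 30% in size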
Outline: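 Steps: 5-day stripped-FBS culture; seed and incubate 24hr; add ICI-182,780 (10.0nM final); pin 15-point compound titration; incubate 22hr at 37C; add CellTiter-Fluor at 21hr; read fluorescence.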

[5] = molecular target: Progesterone receptor (Homo sapiens) (UniProt P06401); assay: qHTS assay to identify small molecule agonists of the progesterone receptor (PR) signaling pathway (AID 1346784; calls by dose curve; further: nearly all actives have a fitted effect of over 30% in size)
Progesterone receptor (Homo sapiens), sequence (P06401 whole entry, looked up): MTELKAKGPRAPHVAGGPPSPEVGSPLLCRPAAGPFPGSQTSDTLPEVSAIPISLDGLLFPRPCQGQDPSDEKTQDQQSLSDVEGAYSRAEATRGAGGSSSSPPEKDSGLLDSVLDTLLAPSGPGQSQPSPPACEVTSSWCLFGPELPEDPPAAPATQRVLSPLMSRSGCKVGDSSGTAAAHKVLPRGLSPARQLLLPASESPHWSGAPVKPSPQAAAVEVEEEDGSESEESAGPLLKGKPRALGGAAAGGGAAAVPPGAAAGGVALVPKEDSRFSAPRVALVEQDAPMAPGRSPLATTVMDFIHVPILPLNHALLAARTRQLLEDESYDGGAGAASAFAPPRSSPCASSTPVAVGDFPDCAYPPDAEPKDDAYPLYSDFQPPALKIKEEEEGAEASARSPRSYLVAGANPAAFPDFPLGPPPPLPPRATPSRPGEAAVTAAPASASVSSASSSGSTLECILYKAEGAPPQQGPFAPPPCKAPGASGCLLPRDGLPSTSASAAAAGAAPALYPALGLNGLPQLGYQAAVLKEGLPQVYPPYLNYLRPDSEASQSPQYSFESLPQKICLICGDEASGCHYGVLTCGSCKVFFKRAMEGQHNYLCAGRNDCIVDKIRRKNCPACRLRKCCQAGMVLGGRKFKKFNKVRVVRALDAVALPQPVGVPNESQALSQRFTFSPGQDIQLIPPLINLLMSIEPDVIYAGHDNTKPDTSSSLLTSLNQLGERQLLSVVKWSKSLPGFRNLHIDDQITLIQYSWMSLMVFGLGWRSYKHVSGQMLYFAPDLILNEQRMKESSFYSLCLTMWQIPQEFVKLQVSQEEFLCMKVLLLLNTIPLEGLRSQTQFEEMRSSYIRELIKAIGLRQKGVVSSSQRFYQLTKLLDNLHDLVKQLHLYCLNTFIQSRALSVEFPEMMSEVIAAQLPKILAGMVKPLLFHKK
Outline: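 Compounds were tested for PR agonism in HEK 293T cells bearing a beta-lactamase gene under UAS control. Treatment lasted 16 hr at 37C; signal came from fluorescence of a FRET substrate.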

[6] = molecular target: Progesterone receptor (Homo sapiens) (UniProt P06401); assay: qHTS assay to identify small molecule antagonists of the progesterone receptor (PR) signaling pathway (AID 1346795; active means well fitted inhibition curve with a large enough effect in the signal ratio in the repeat runs, not every such curve was filed as active; the % refers to the signal ratio; further: potency means the concentration at half of the fitted maximal effect)
Outline: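 In HEK293T cells bearing the PR-UAS-bla reporter, compound effects on promegestone-driven (1 nM) beta-lactamase expression are assessed after 16 hr using a fluorescent FRET substrate incubated 2 hr at room temperature.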

[7] = qHTS assay to identify small molecule antagonists of the progesterone receptor (PR) signaling pathway - cell viability counter screen (AID 1346798); further: series mostly up to about 92 µM; nearly all actives have a fitted effect of over 50% in size
Outline: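 Following a 4 hr attachment, PR-UAS-bla HEK293T cells in charcoal-stripped FBS medium were exposed to compounds with R5020 for 16 hr; CellTiter-Glo was added and luminescence read after 30 min at room temperature.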

[8] = qHTS assay to identify small molecule agonists of the progesterone receptor (PR) signaling pathway - cell viability counter screen (AID 1346799; calls by dose curve; further: nearly all actives have a fitted effect of over 45% in size; further: potency means the concentration at half of the fitted maximal effect)
Outline: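 Here, 3,000 PR-UAS-bla HEK293T cells per well were treated with compounds for 16 hr after a 6 hr preincubation at 37C and 5% CO2; cell viability is the CellTiter-Glo luminescence signal.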

[9] = qHTS assay to identify small molecule antagonists of the TGF-beta/Smad signaling pathway - cell viability counter screen (AID 1346824); further: nearly all actives have a fitted effect of over 50% in size
Outline: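 Cytotoxicity counter-screen run in the same wells as the beta-lactamase Smad reporter read: CellTiter-Glo luminescence after 30 min at room temperature. HEK 293T SBE-bla cells had 5 hr compound exposure at 37 C with TGF-beta1 (0.25 ng/mL stock).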

[10] = molecular target: Estrogen receptor (Homo sapiens) (UniProt P03372); assay: qHTS assay to identify small molecule agonists of the estrogen receptor alpha (ER-alpha) signaling pathway in the presence of an antagonist (AID 1259383; calls by dose curve; further: top concentration of the series differs between compounds; nearly all actives have a fitted effect of over 15% in size)
Estrogen receptor (Homo sapiens), sequence (P03372 whole entry, looked up): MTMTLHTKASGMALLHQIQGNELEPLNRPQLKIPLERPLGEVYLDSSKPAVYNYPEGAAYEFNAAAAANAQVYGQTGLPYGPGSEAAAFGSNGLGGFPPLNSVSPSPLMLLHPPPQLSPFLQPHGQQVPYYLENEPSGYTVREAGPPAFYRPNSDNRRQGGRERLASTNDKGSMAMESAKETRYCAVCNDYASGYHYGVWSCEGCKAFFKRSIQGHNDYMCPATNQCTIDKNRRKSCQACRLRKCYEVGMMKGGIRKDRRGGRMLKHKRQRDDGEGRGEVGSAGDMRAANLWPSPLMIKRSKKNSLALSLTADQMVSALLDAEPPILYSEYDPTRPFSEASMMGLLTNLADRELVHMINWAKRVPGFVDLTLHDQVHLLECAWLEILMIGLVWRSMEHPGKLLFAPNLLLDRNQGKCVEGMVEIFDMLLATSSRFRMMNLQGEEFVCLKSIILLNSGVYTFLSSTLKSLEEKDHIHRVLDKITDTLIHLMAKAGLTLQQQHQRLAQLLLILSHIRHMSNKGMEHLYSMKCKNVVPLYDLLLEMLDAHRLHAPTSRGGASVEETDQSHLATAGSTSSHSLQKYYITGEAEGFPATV
Outline: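 ER-alpha agonism measured under antagonist challenge: 10.0nM ICI-182,780 (final) plus compound, 15 concentrations, 22hr, VM7Luc4E2 ERE-luciferase cells. Read by luminescence.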

| SMILES | outcome [1] | outcome [2] | outcome [3] | outcome [4] | Potency [5] | Potency [6] | outcome [7] | Potency [8] | outcome [9] | Potency [10] |
| --- | --- | --- | --- | --- | --- | --- | --- | --- | --- | --- |
| C=C(C)C(=O)OCCCC | inactive | inactive | inactive | inactive | inactive | inactive | inactive | inactive | inactive | – |
| C[Si](C)(C)O[Si](O)(O)O | inactive | – | – | inactive | inactive | – | – | inactive | inactive | – |
| CCCc1ncc(C(=O)O)s1 | inactive | – | – | inactive | inactive | inactive | inactive | inactive | inactive | – |
| CNCCc1ccccn1 | inactive | – | – | inactive | inactive | inactive | inactive | inactive | inactive | – |
| CO/N=C(\C(=O)O)c1csc(NC(=O)CCl)n1 | inactive | – | – | inactive | inactive | inactive | inactive | inactive | inactive | – |
| COC(=O)c1ccccc1Cl | inactive | – | – | inactive | – | inactive | inactive | – | – | – |
| O=C(O)CCC(=O)Nc1ccc(S(=O)(=O)Nc2nccs2)cc1 | inactive | – | – | inactive | inactive | inactive | inactive | inactive | – | – |
| CCCCCCCCCCCC(C)=O | inactive | – | inactive | inactive | inactive | inactive | inactive | inactive | – | – |
| C=C(C)C(=O)OCCOC1CC2CC1C1C=CCC21 (stereo unspecified) | inactive | – | – | inactive | inactive | inactive | inactive | inactive | – | – |
| O=C(O)P(=O)(O)O | inactive | – | inactive | inactive | inactive | inactive | inactive | – | inactive | – |
| CCCCCCCCOCCC#N | inactive | – | – | inactive | inactive | inactive | inactive | inactive | inactive | – |
| CC/C=C/CCCCCCCCCCOC(C)=O | inactive | – | inactive | inactive | inactive | inactive | inactive | inactive | inactive | – |
| COc1ccc2cc(CCC(C)=O)ccc2c1 | inactive | – | inactive | inactive | inactive | 13.3 µM (active) | inactive | – | inactive | – |
| CC(=O)c1c(C)cc(C(C)(C)C)cc1C | inactive | – | – | inactive | inactive | inactive | inactive | inactive | inactive | – |
| CN(C)CCC[C@@]1(c2ccc(F)cc2)OCc2cc(C#N)ccc21 | – | inactive | inactive | inactive | inactive | inactive | – | – | inactive | – |
| CC[N+](C)(CC)CC | inactive | – | – | inactive | inactive | inactive | inactive | inactive | inactive | – |
| CCOC(=O)CC(C(C)=O)C(C)=O | inactive | – | inactive | inactive | inactive | inactive | inactive | inactive | inactive | – |
| O=c1[nH]c(=O)c2cn[nH]c2[nH]1 | inactive | – | – | inactive | inactive | inactive | inactive | inactive | – | – |
| C=CC(=O)OCCOCCOCC | inactive | – | – | inactive | inactive | – | inactive | inactive | inactive | – |
| Cc1cc2c(cc1CC(=O)c1sccc1S(=O)(=O)Nc1onc(C)c1Cl)OCO2 | inactive | – | – | inactive | inactive | inactive | inactive | inactive | inactive | – |

| SMILES | outcome [1] | outcome [2] | outcome [3] | outcome [4] | Potency [5] | Potency [6] | outcome [7] | Potency [8] | outcome [9] | Potency [10] |
| --- | --- | --- | --- | --- | --- | --- | --- | --- | --- | --- |
| O=Cc1ccccc1S(=O)(=O)O | inactive | – | inactive | inactive | inactive | inactive | inactive | inactive | inactive | – |
| Cc1ccc(O)c([N+](=O)[O-])c1 | – | – | – | inactive | – | inactive | – | 24.6 µM (active) | inactive | inactive |
| CCCCN=C(N)N=C(N)N | inactive | – | inactive | inactive | inactive | inactive | inactive | inactive | inactive | – |
| CC(C)(C)C(=O)NCCCC(=O)O | – | inactive | – | inactive | – | – | inactive | inactive | inactive | – |
| C/C=C/C(=O)CCCC | inactive | – | inactive | inactive | inactive | inactive | inactive | inactive | inactive | – |
| O=S(=O)(O)c1ccc(Cl)cc1 | inactive | – | – | inactive | inactive | inactive | inactive | inactive | inactive | – |
| CC(=O)c1ccc(O)c(C(N)=O)c1 | inactive | – | inactive | inactive | inactive | inactive | inactive | inactive | inactive | – |
| COc1cc(C(=O)NC2CCCNC2)cc(OC)c1OC (stereo unspecified) | inactive | – | – | inactive | inactive | inactive | inactive | – | – | – |
| COC(=O)c1ccc(NC(C)=O)cc1OC | inactive | – | inactive | inactive | inactive | inactive | inactive | inactive | inactive | – |
| CC/C=C\CCCCCCCCCCOC(C)=O | inactive | – | inactive | inactive | inactive | inactive | inactive | inactive | inactive | – |
| COC(C)(C)CC(C)=O | inactive | – | – | inactive | inactive | inactive | inactive | – | inactive | – |
| CNC(=O)c1c(I)c(NC(C)=O)c(I)c(C(=O)O)c1I | inactive | – | – | inactive | inactive | inactive | inactive | inactive | – | – |
| CC(CN1CC(=O)NC(=O)C1)N1CC(=O)NC(=O)C1 (stereo unspecified) | inactive | – | – | inactive | inactive | inactive | inactive | inactive | inactive | – |
| NC(=O)CC[C@@H](N)C(=O)O | inactive | – | – | inactive | inactive | inactive | inactive | inactive | – | – |
| Nc1ccc(C(=O)NCC(=O)O)cc1 | inactive | – | – | inactive | inactive | inactive | inactive | inactive | inactive | – |
| CC1(C)C(=O)C(C)(C)C1=O | inactive | – | – | inactive | inactive | inactive | inactive | inactive | inactive | – |
| CC(C)(C)OC=O | inactive | – | inactive | inactive | inactive | – | – | inactive | inactive | – |
| O=P(O)(O)C(O)(Cc1cccnc1)P(=O)(O)O | inactive | – | – | inactive | inactive | – | – | inactive | inactive | – |
| COc1ccc(Cl)cc1C | inactive | – | – | inactive | inactive | inactive | inactive | inactive | inactive | – |
